# In PubChem BioAssay:
# The source made the active and inactive calls.
# Assays:
# [1] = compound effects on differentiated 3T3-L1 adipocyte viability – cell-based, 3T3-L1 adipocytes, calcein-AM fluorescence, 48 h, basal, profiling panel (AID 1163); settings: 3T3-L1 adipocytes viability, higher = more signal
# [2] = compound effects on hepatocellular carcinoma cell viability – HepG2, calcein-AM fluorescence, 48 h, basal, profiling panel (AID 1164); settings: higher = more signal
# [3] = compound effects on multiple myeloma cell viability – MM1S, calcein-AM fluorescence, 48 h, basal, profiling panel (AID 1165); settings: higher = more signal;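 also: viability of MM1S multiple myeloma cells under basal unstimulated conditions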
# [4] = calcein-AM signal in unstimulated myeloma cells – cell-based, calcein-AM fluorescence, 48 h, PK04 Diversity Set, profiling panel (AID 1166); settings: RPMI8226 myeloma viability, higher = more signal;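 also: cells grown under basal conditions without added stimulus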
# [5] = JC-1 mitochondrial signal, unstimulated HepG2 cells – cell-based, JC-1 fluorescence, 24 h, 100 nL compound, profiling panel (AID 1167); settings: HepG2 mitochondrial potential, higher = more signal
# [6] = JC-1 mitochondrial signal, unstimulated adipocytes – cell-based, JC-1 fluorescence, 3T3-L1 adipocytes, 24 h, 100 nL compound, profiling panel (AID 1168); settings: JC-1 mitochondrial fluorescence, higher = more signal, called active from +8 up or from −8 down
# [7] = JC-1 mitochondrial signal, unstimulated myeloma cells – cell-based, JC-1 fluorescence, RPMI8226, 24 h, 100 nL compound, profiling panel (AID 1169); settings: JC-1 mitochondrial potential fluorescence, higher = more signal
# [8] = JC-1 mitochondrial signal, unstimulated MM1S myeloma – cell-based, JC-1 fluorescence, 24 h, 100 nL compound, profiling panel (AID 1170); settings: MM1S mitochondrial potential, higher = more signal
# [9] = resazurin metabolic signal in A549 cells – cell-based, resazurin fluorescence, 24 h, PK04 Diversity Set, profiling panel (AID 1171); settings: A549 viability, higher = more signal, called active from +8 up or from −8 down
# [10] = resazurin metabolic signal in HepG2 cells – cell-based, resazurin fluorescence, 24 h, PK04 Diversity Set, profiling panel (AID 1172); settings: HepG2 viability, higher = more signal
# [11] = budding yeast growth changes without added modifier – OD600, strain BY4716, 24 h, basal condition, primary screen (AID 1173); settings: S. cerevisiae BY4716 growth, OD600, 24 h; higher = more signal, called active from +8 up or from −8 down
# [12] = viability profiling in MM1S myeloma cells – cell-based, resazurin fluorescence, basal, 24 h, PK04 Diversity Set, profiling panel (AID 1174); settings: higher = more signal, called active from +8 up or from −8 down
# [13] = target: Dihydroorotate dehydrogenase (quinone), mitochondrial (Plasmodium falciparum (isolate 3D7)) (UniProt Q08210); test: inhibition of P. falciparum DHODH – biochemical, C-terminal His tag, absorbance 600 nm, primary screen (AID 1175); settings: PfDHODH enzyme, DCIP absorbance 600 nm; higher = more signal, called active from +8 up or from −8 down;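 also: recombinant parasite enzyme with a five histidine tag at its C terminus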
# [14] = growth modulation of vineyard yeast isolate – strain RM11-1a, OD600, basal, 24 h, primary screen (AID 1177);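 also: cultures grown under basal conditions with no added stressor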; settings: S. cerevisiae RM11-1a growth, OD600, 24 h; higher = more signal, called active from +8 up or from −8 down
# [15] = growth of efflux-deficient E. coli DRC39 – strain DRC39, OD650, 24 h, E. coli filamentation inducers, primary screen (AID 1178);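 also: growth measured as culture turbidity by optical density at 650 nm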; settings: E. coli DRC39 acrAB, higher = more signal, called active from +8 up or from −8 down
# [16] = growth of efflux-deficient E. coli DRC39 – strain DRC39, OD650, 48 h, E. coli filamentation inducers, primary screen (AID 1179);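 also: screen aims at cell division blockers that make cells filament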; settings: E. coli DRC39 delta-acrAB growth, higher = more signal, called active from +8 up or from −8 down
# [17] = viability profiling in RPMI8226 myeloma cells – cell-based, resazurin fluorescence, basal, 24 h, PK04 Diversity Set, profiling panel (AID 1180); settings: higher = more signal;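 also: RPMI8826 multiple myeloma cell line at 5000 cells per well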
# [18] = target: E3 ubiquitin-protein ligase XIAP (Homo sapiens) (UniProt P98170); test: small molecules binding XIAP protein – biophysical, small-molecule microarray, fluorescence 635 nm, primary screen (AID 1181); settings: higher = more signal;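 also: score merges 667 nm emission and signal to noise over triplicate slides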
# [19] = system: XIP peptide (Xip251-270) binding; test: XIP fragment 251-270 binding compounds – biochemical, small-molecule microarray, fluorescence 635/667 nm, 0.1 µg/mL protein, primary screen (AID 1182); settings: fluorescent protein binding, 635 nm, higher = more signal, called active from +8 up or from −8 down
# XIP peptide (Xip251-270) = test: compounds binding XIP fragment 251-270 – biochemical, small-molecule microarray, fluorescence 635/667 nm, 0.5 µg/mL protein, primary screen (AID 1183); settings: fluorescence 635 nm, higher = more signal
# E3 ubiquitin-protein ligase XIAP (Homo sapiens), sequence (P98170 whole entry, looked up, the tested form may be a part): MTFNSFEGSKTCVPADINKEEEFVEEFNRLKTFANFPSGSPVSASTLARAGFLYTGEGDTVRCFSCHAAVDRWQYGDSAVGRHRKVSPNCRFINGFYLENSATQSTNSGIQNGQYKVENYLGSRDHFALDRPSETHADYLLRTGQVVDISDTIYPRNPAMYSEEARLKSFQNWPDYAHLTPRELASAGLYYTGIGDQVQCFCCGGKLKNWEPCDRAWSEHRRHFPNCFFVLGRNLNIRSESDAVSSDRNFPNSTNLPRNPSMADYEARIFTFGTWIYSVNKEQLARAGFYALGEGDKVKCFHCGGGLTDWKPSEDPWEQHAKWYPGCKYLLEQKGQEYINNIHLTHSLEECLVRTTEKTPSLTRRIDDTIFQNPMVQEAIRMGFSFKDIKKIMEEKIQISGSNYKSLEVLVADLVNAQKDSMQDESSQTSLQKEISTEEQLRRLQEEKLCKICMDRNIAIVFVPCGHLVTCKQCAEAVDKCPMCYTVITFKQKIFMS
# Dihydroorotate dehydrogenase (quinone), mitochondrial (Plasmodium falciparum (isolate 3D7)), sequence (Q08210 whole entry, looked up): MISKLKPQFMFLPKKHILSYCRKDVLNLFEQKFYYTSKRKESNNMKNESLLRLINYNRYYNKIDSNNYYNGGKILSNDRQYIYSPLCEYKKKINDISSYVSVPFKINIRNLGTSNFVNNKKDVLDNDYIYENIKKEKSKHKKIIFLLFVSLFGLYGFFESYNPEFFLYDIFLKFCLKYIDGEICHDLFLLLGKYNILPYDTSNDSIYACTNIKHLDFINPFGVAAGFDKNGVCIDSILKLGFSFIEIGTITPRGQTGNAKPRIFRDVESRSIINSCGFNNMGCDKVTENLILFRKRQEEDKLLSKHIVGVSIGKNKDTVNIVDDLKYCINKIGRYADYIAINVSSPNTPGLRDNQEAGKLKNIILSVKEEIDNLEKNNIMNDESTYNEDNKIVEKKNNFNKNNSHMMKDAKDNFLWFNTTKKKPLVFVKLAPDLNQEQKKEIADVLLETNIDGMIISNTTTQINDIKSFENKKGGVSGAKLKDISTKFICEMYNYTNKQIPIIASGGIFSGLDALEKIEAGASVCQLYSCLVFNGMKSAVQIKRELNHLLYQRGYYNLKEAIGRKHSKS
SMILES,z-score [1],z-score [2],z-score [3],z-score [4],z-score [5],z-score [6],z-score [7],z-score [8],z-score [9],z-score [10],z-score [11],z-score [12],composite z-score [13],z-score [14],z-score [15],z-score [16],z-score [17],composite z-score [18],composite z-score [19],composite z-score (XIP peptide (Xip251-270))
C=CCNC(=O)[C@@H]1[C@H]2C(=O)O[C@H](c3ccccc3)[C@H](c3ccccc3)N2[C@H](c2ccc(O)cc2)[C@@]12C(=O)Nc1ccc(C#Cc3ccc(OC)cc3)cc12,1.12,-2.27,-2.63,-4.22,-2.39,2.94 (inactive),-1.16,-0.975,-1.58 (inactive),-0.322,-0.267 (inactive),-1.64 (inactive),-1.35 (inactive),-0.411 (inactive),-0.071 (inactive),0.773 (inactive),-3.89,-0.0932,0.507 (inactive),0.543
O=C1c2ccccc2C(=O)c2cc([C@H]3Oc4ccccc4S(=O)(=O)N4CCC[C@@H]34)ccc21,1.07,0.158,-2.6,0.558,2.04,0.282 (inactive),0.103,-0.752,0.623 (inactive),1.62,-2.8 (inactive),0.566 (inactive),0.342 (inactive),-1.5 (inactive),2.89 (inactive),1.21 (inactive),0.476,0.0374,-1.15 (inactive),-1.82
CCCC[C@@H](O)C1=C(C)C[C@H]2C(=O)N(C)C(=O)[C@H]2[C@H]1CO,-0.552,0.257,0.0991,-0.0268,1.2,1.01 (inactive),-0.363,0.613,0.199 (inactive),0.648,-3.48 (inactive),0.987 (inactive),0.312 (inactive),-1.09 (inactive),2.71 (inactive),1.75 (inactive),1.03,0.0769,0.627 (inactive),0.586
CC(=O)NCCCC[C@@H]1NC(=O)[C@@H]2C[C@H](C(=O)O)[C@H](c3cccc(OCCO)c3)N2C1=O,0.75,-0.988,-1.8,0.267,1.31,0.317 (inactive),0.501,0.483,0.537 (inactive),0.377,0.178 (inactive),0.636 (inactive),-0.252 (inactive),1.2 (inactive),0.504 (inactive),0.167 (inactive),0.873,-0.363,1.41 (inactive),1
CO[C@H]1O[C@H](CO)[C@@H](OC(=O)Nc2ccccc2)[C@H](OC(=O)Nc2ccc3c(c2)OCO3)[C@H]1OC(=O)Nc1ccc2c(c1)OCO2,1.27,-1.27,-1.03,-1.98,-0.136,3.03 (inactive),-0.629,0.398,-1.33 (inactive),-0.697,-0.613 (inactive),-0.652 (inactive),-0.48 (inactive),1.69 (inactive),2.13 (inactive),0.828 (inactive),-0.638,0.137,1.04 (inactive),0.846
CCOC(=O)C[C@H]1[C@H](OC(=O)c2cc3ccccc3oc2=O)[C@@H](NC(=O)c2ccccc2)c2cc(OCCCO)ccc2N1C(=O)Cc1ccc(OC)cc1,2.5,-0.382,0.497,-1.86,1.66,0.965 (inactive),-0.295,1.13,-0.53 (inactive),-0.259,-1.99 (inactive),0.757 (inactive),-2.68 (inactive),-0.859 (inactive),3.23 (inactive),1.78 (inactive),0.625,-0.139,0.282 (inactive),0.273
C#CCOc1ccc(C[C@H]2C(=O)O[C@H](Cc3ccccc3)[C@H](/C=C/C3CC3)N2CC#C)cc1,0.892,-0.99,-1.63,-1.89,2.08,0.476 (inactive),-0.599,0.0151,1.51 (inactive),1.71,-0.783 (inactive),0.35 (inactive),0.656 (inactive),1.29 (inactive),2.66 (inactive),1.81 (inactive),0.915,-0.144,0.294 (inactive),-0.237
COc1ccc(CCNC(=O)[C@@]2(Sc3ccc(C)cc3)CC(=O)N(Cc3ccccc3)[C@@H]2c2ccc(CO)cc2I)cc1,1.14,-0.46,-1.78,-2.05,1.17,0.0695 (inactive),-0.861,-1.3,1.28 (inactive),0.278,-1.92 (inactive),-2.26 (inactive),0.341 (inactive),0.893 (inactive),0.361 (inactive),-0.0855 (inactive),-1.5,0.0623,-0.281 (inactive),-0.0462
C=CCNC(=O)[C@@H]1[C@H]2C(=O)O[C@H](c3ccccc3)[C@H](c3ccccc3)N2[C@H](c2ccc(O)cc2)[C@@]12C(=O)Nc1ccccc12,2.33,0.869,0.306,-2.6,-0.581,0.889 (inactive),-0.824,1.31,0.679 (inactive),-0.696,-0.146 (inactive),0.634 (inactive),-0.132 (inactive),0.87 (inactive),0.874 (inactive),0.634 (inactive),0.812,0.276,0.768 (inactive),0.888
